hERG WT inh: inhibitors of human wildtype KCNH2 potassium channel; U2OS, BacMam KCNH2, thallium flux FluxOr; active compounds read low; activity change, % at 1.84 µM; 340,000 compounds, 0.37% hits; AID 720551;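 active means maximum activity change below -70%; inconclusive means maximum activity change between -70% and -50%; inactive means maximum activity change above -50%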; further: on the % scale 0 is the no-effect control and ±100 the full control effect
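U2OS cells were transduced with wild-type KCNH2 virus (2.03 x 10^8 / mL) for 4 h at room temperature, then cultured overnight at 37 C. Thallium flux was read with FluxOr dye. Rate constants were normalized to DMSO controls.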
TRPML1 blocker: human mucolipin-1 channel inhibition | Q9GZU1 | activity change, negative = inhibition, % (no concentration beside the values) | 390,000 compounds, 0.02% hits | TRPML1-inducible cells, Ca2+ dye fluorescence, FDSS; active compounds read low; inhibition of EC80 agonist-evoked calcium signal; in the data active means activity change below about -50%; inconclusive means between about -30% and that limit;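 further: stimulus is agonist 54-4 at its EC80 concentration; on the % scale 0 is the no-effect control and ±100 the full control effect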
Target sequence (Q9GZU1 whole entry, looked up): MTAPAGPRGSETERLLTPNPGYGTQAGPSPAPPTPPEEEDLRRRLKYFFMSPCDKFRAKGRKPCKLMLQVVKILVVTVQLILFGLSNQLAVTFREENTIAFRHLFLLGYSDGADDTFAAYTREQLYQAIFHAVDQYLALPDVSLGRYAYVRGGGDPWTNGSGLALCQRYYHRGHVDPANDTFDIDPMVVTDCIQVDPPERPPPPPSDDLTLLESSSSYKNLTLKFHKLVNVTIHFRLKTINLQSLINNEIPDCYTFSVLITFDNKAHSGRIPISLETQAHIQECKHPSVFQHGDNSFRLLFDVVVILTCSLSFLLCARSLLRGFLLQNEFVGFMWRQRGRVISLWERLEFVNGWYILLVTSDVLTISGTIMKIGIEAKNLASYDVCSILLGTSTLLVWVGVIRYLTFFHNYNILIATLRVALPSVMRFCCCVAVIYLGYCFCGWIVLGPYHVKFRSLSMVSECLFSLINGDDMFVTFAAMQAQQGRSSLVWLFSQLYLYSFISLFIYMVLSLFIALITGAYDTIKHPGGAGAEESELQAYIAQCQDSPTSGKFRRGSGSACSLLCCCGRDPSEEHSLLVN
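Calcium fluorescence in TRPML1-DL cells induced overnight with Tet: a 110 s read after compound pin addition, then a 110 s antagonist read after challenge with 54-4 at 4 uM final (EC80).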
TRPV1 potentiator: human TRPV1 potentiation; TRPV1-expressing cells, Fluo-8 calcium influx, capsaicin EC20 potentiation; AID 540277; 320,000 compounds, 0.02% hits; potentiation, % at 8.33 µM; Q8NER1; in the data active means potentiation above about 80%; inconclusive means between about 30% and that limit; further: 0% is about no effect
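Cells expressing TRPV1 were dye-loaded with Fluo-8 and read kinetically: 10 s baseline, 3 min after compound (agonist portion), then 2 min after EC20 capsaicin (allosteric enhancer portion). Calcium-bound dye fluorescence at 480/520 nm.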
TRPV1 ag: agonists of human vanilloid receptor 1 (TRPV1) | Q8NER1 | TRPV1-expressing cells, Fluo-8 calcium influx, agonist mode | activation, % at 8.33 µM | 320,000 compounds, 0.19% hits | AID 540275; in the data active means activation above about 80%; inconclusive means between about 30% and that limit; further: 0% is about no effect
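Cells expressing TRPV1 were dye-loaded with Fluo-8 and read kinetically: 10 s baseline, 3 min after compound (agonist portion), then 2 min after EC20 capsaicin (allosteric enhancer portion). Calcium-bound dye fluorescence at 480/520 nm.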
KCNH2 3.1 block: inhibitors of human KCNH2 3.1 potassium channel isoform. U2OS KCNH2 3.1, thallium flux FluxOr; active compounds read low. activity change, % (tested at about 1.8 µM). 340,000 compounds, 0.95% hits;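 active means maximum activity change below -70%; inconclusive means maximum activity change from -70% to -50%; inactive means maximum activity change above -50%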;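 further: thallium influx rate constant from kinetic fluorescence after stimulation buffer; on the % scale 0 is the no-effect control and ±100 the full control effect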
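We transduce U2OS cells with the mutant 3.1 virus, culture them overnight, load FluxOr with Red40 quencher for 45 min, then add stimulation buffer and read kinetically for 2 min to derive a normalized rate constant.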
TRPML1 agonist: activates the human TRPML1 channel; 410,000 compounds, 0.12% hits; activation, % (concentration not given with the values); AID 624414; Q9GZU1; TRPML1-expressing cells, Ca2+ dye fluorescence, FDSS; in the data active means activation above about 50%; inconclusive means mostly about 30% to 49%; further: 0% is about no effect
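Tet-induced TRPML1-DL cells, 1,500 per well, cultured overnight, were loaded with a no-wash Ca2+ dye for 45–90 min. Calcium fluorescence was recorded on the FDSS for 110 s after compound addition, before the EC80 agonist (4 uM 54-4) was added.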
* = called active by the depositor; ? = inconclusive; . = not tested or not shown. Most compounds without a hit are left out; they make up all but 1.3% or so of the library.

SMILES | hERG WT inh | TRPML1 blocker | TRPV1 potentiator | TRPV1 ag | KCNH2 3.1 block | TRPML1 agonist
O=[N+]([O-])c1ccc(OCCCCN2CCCCC2)cc1 | 58.2 | -1.2 | -1.7 | -3.8 | -26.8 | 0.4
O=C(NCc1ccccc1)c1cccc(COc2ccc3c(c2)CCC3)c1 | -1.3 | 41.1 | 3.1 | 10.7 | -16.5 | 1.3
CN(C)c1ccc(/C=C/c2ccnc3ccc(Br)cc23)cc1 | . | . | . | . | . | 54.5*
CN(c1ccc(OCC(=O)N2CCCC2)cc1)S(=O)(=O)c1ccc(Cl)cc1 | -132.9* | -10.7 | -8.0 | 6.2 | 10.9 | 1.8
c1ccc(Oc2ccc(-c3ccnc4nc(N5CCOCC5)nn34)cc2)cc1 | -9.7 | 50.0 | -4.0 | ? | -117.8* | 5.2
CC(C)C[C@@H](CN=[N+]=[N-])N1CCN(CCc2ccccc2)CCC1=O | . | . | . | . | . | -0.4
CC(=O)N1CCN(C(=O)C(Cc2ccccc2)NC(=O)c2ccccc2)CC1 (configuration not stated) | 8.3 | 6.6 | 8.6 | 0.1 | -4.9 | -0.8
CC(=O)Nc1ccc(OCC(O)Cn2ccnc2)cc1 (configuration not stated) | 7.1 | -9.8 | -24.0 | ? | 9.1 | 0.2
Cc1ccc(NC(=O)C2CCN(S(=O)(=O)c3ccc(Cl)c(C(F)(F)F)c3)CC2)nc1 | -1.6 | -8.0 | -20.9 | 23.9 | -13.9 | 69.0*
CC(=O)Nc1ccc(OCC(O)CN2CCN(c3cccc(Cl)c3)CC2)cc1 (configuration not stated) | 8.6 | 6.6 | -2.1 | -1.8 | 0.5 | -0.6
Cc1ccc2c(=O)c(C(=O)c3ccccc3)cn(CC(=O)NCc3ccccc3)c2n1 | . | -11.3 | . | . | . | 2.1
COc1ccc2c(c1)OC[C@H]1[C@H]2N2C(=O)CN(Cc3ccc(C)cc3)C(=O)[C@@]2(C)[C@H]1c1ccccc1 | -5.4 | 0.8 | -6.1 | 1.2 | -88.9* | 1.1
CC(C)Sc1ccc(C(=O)Nc2ccc(F)cc2F)cn1 | 2.1 | -11.0 | -20.9 | 85.5* | 14.6 | 1.8
Cc1cc[n+](CC#N)cc1 | . | . | . | . | . | -0.3
CN1CCCc2cc(/C=C/c3ccnc4ccccc34)ccc21 | . | . | . | . | . | 52.5*
CC(C)Oc1ccc(C(=O)Nc2ccc([N+](=O)[O-])cc2)cc1 | -12.9 | 8.2 | -0.7 | ? | -4.5 | -0.6
CCOC(=O)N1CCN(C(=O)NC2CCCCC2)CC1 | 1.6 | -4.4 | 2.9 | 3.3 | -71.0* | 3.7
Cc1ccc(C)c(CSc2nnc3[nH]c(=O)cc(C)n23)c1 | . | 8.5 | . | . | . | 1.5
CC(C)n1cc(C(=O)c2ccccc2O)cc(C#N)c1=O | -0.4 | 10.6 | 9.4 | -0.5 | -7.7 | -0.1
C=C(C)c1cccc(C(C)(C)NC(=O)N2CCCC2)c1 | 11.2 | 31.7 | -9.3 | 0.2 | 17.3 | -0.7
CCn1cc(C(=O)Nc2ccc(Cl)cc2Cl)cn1 | 1.7 | -3.0 | . | . | 25.5 | -0.8
CCCCN(CC)C(=O)CSc1nc2n[nH]c(C)c2c(=N)n1-c1cccc(Cl)c1 | . | -7.1 | . | . | . | 0.3
COc1ccc(C(=O)N=c2nc(-c3ccccc3)n(-c3ccccc3)s2)cc1 | . | . | . | . | . | -0.3
COc1cc(NC(=O)c2cc3cc4ccc(C)cc4nc3o2)cc(OC)c1OC | . | 0.0 | . | . | . | 0.1
CC(NC(=O)c1ccco1)C(=O)OCC(=O)c1ccc(Cl)s1 (configuration not stated) | -223.8* | -0.4 | 9.3 | -2.1 | -4.0 | -0.4
SMILES | hERG WT inh | TRPML1 blocker | TRPV1 potentiator | TRPV1 ag | KCNH2 3.1 block | TRPML1 agonist
COc1cc(Br)c(CC(=O)NO)cc1OC | . | . | . | . | . | -0.2
O=C(NNS(=O)(=O)c1ccc([N+](=O)[O-])cc1)c1ccccc1 | 5.2 | -1.6 | . | . | 11.4 | 0.6
O=C(Nc1ccccc1NC(=O)NC1CCCCC1)NC1CCCCC1 | -9.2 | 4.0 | 10.3 | 0.4 | -15.0 | -0.1
CC(C)c1ccc(Nc2c(-c3ccc(N(C)C)cc3)nc3cnccn23)cc1 | . | 17.6 | . | . | . | -0.2
COc1ccc(C(=O)c2c(-c3ccc(OC)cc3)oc3ccccc23)cc1 | -12.9 | -10.1 | 1.9 | 24.4 | -70.7* | 0.8
CCN(CC)/[N+]([O-])=N/OCOC(=O)C(C)c1ccc(CC(C)C)cc1 (configuration not stated) | . | -14.0 | . | . | . | -0.2
O=C(COc1ccccc1C(=O)OCC(=O)Nc1cccc2ccccc12)Nc1ccc(Br)cc1 | . | . | . | . | . | -0.5
O=C(O)c1ccc2c(c1)C(=O)N(NC(=O)c1ccccc1)C2=O | -230.1* | 94.4 | 10.5 | -4.8 | -7.5 | 0.3
CCCC(C)C(=O)Nc1cccc(NC(C)=O)c1 (configuration not stated) | -20.7 | 30.9 | -6.8 | -3.6 | -92.5* | -0.5
CCCCN(C)CCCNC(=O)C1CCC(CNS(=O)(=O)c2c(C)cc(C)cc2C)CC1 (configuration not stated) | -26.5 | -27.3 | 1.5 | -1.3 | -76.6* | 1.0
C=C(C)c1cccc(C(C)(C)NC(=O)N2CCN(C(=O)OCC)CC2)c1 | -0.7 | -11.6 | . | . | -70.7* | -0.6
COC(=O)C1=C(C)NC(c2c(O)ccc3ccccc23)C(C(=O)OC)=C1C (configuration not stated) | 8.1 | -1.7 | -5.5 | -0.9 | -84.6* | 2.0
N#C/C(=C/c1ccc(-c2ccccc2)o1)c1nc(-c2cccs2)cs1 | -19.9 | ? | 17.6 | 10.5 | -75.9* | ?
O=[N+]([O-])c1ccc(S(=O)(=O)N2CCN(c3ccnc4cc(Cl)ccc34)CC2)cc1 | -123.6* | 15.0 | -23.4 | 0.6 | -92.4* | -0.6
O=C(Nc1ccc(F)cc1F)c1ccc(-n2cccn2)nc1 | -18.7 | 11.8 | -28.5 | ? | 1.1 | -1.1
CC(C)CCC(CCN1CCOCC1)c1ccc2c(c1)OCO2 (configuration not stated) | -115.5* | -7.6 | -18.7 | 10.0 | -111.1* | -0.5
O=C(Nc1ccc([N+](=O)[O-])cn1)c1cc(-c2cccc(Br)c2)nc2ccccc12 | -7.2 | ? | 7.7 | 7.3 | -80.7* | 0.6
CCc1cc2c(=O)n(Cc3ccco3)c(SCC(=O)NC3CCS(=O)(=O)C3)nc2s1 (configuration not stated) | 0.4 | 30.7 | 18.8 | 2.1 | -48.5 | -0.5
Cn1cc(CN2CCC(C(=O)Nc3cccc(-c4cccc(F)c4)c3)CC2)cn1 | 21.4 | -1.1 | -4.3 | 0.6 | -35.9 | 0.3
O=[N+]([O-])c1ccc(COc2ncnc3ccccc23)cc1 | -162.8* | -10.0 | 1.5 | 1.2 | -192.3* | -0.3

Screens as filed in PubChem BioAssay.
